Experimental data reported in PubChem BioAssay (NCI).
About 79,000 compounds went through this panel and 15% of them were active in at least one assay; those are over-represented in the sample as a whole. Unmarked numbers belong to inactive results. The source made the active and inactive calls. No stated cut-off is given here; in the data, active means growth inhibition above about 70%; inactive means the rest. Where a SMILES comes first, the peptide text is derived from it. The star is where a group is joined. Cbz = O=C(OCc1ccccc1)*; OBn = c1ccc(CO*)cc1

Test: NCI Yeast Anticancer Drug Screen. Data for the rad50 strain (AID 155);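 further: 0% = growth of vehicle-only cultures of the same strain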
Conditions: S. cerevisiae rad50 strain growth inhibition, hits give high values; at 50.0 µM unless noted
How it was run: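 DNA repair mutant yeast, compound exposure, growth read-out; inhibition is taken relative to vehicle.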

Compound	growth inhibition
c1ccc(C2(c3ccc(C4(c5ccccc5)Oc5ccccc5S4)[nH]3)Oc3ccccc3S2)cc1 (stereo not given)	20.4%
COc1cccc(C#CC(=O)O)c1	-25.6%
Nc1nc(N)c(N=O)c(Nc2ccccc2)n1	7.75%
C=C1C(=O)OC2/C=C(\C)C(O)CCC(C)(O)CC(OC(=O)/C(C)=C/C)C12 (stereo not given)	2.35%
NC(CSCCB(O)O)C(=O)O (stereo not given)	-11.7%
Cc1ccc2nc(Sc3c([N+](=O)[O-])ncn3C)[nH]c2c1	-16.1%
CC(=O)c1ccccc1NC=O	-7.55%
CNc1cc([N+](=O)[O-])ccc1Br	10.2%
CC(Cl)S(=O)(=O)c1ccccc1 (stereo not given)	7.45%
CCC(C)C(NC(=O)C1CSC(C)(C)N1C=O)C(=O)OC1CCCCC1 (stereo not given)	38.9%
O=C(NSN1CCOCC1)c1ccccc1	38.8%
Cc1cnc2ccccc2c1/C=C/c1ccc(N(C)C)cc1	-6.15%
Cn1c(=O)c(C(=O)Nc2nc(C34CC5CC(CC(C5)C3)C4)cs2)c(O)c2ccccc21	-27.8%
CCOC(=O)N1CCc2cc(OC)c(OC)cc2C1Cc1ccc(OC)c(OC)c1 (stereo not given)	-2.2%
CCC(SC(CC)(CC)C(=O)O)C(N)=O (stereo not given)	-9.9%
CC(=O)OCC(O)CS(=O)c1ccc(C)cc1 (stereo not given)	-6.25%
CC1(C)CC[C@]2(C(=O)O)CC[C@]3(C)C(=CC[C@@H]4[C@@]5(C)CC[C@H](OC6OC(CO)C(O)C(O)C6O)C(C)(C)[C@@H]5CC[C@]43C)[C@@H]2C1 (stereo not given in full)	76.2% (active)
O=C(NC1c2ccccc2Oc2ccccc21)OCCI	36.1%
COc1ccc(N=N/C(=N/NC(=O)c2cc(Cl)ccc2C(=O)c2ccccc2)c2ccc(N(CCC#N)CCC#N)cc2C)cc1	3.2%
N#CCN1CCc2ccccc2C1	-8.45%

Compound	growth inhibition
Cc1nc2c3c(ccc2[nH]c1=O)C(=O)c1ccccc1C3=O	19.4%
Cc1ccc(N2C(=O)C3CSCN3C2=O)cc1 (stereo not given)	31.2%
Cc1ccc(-c2ccc(C)cc2C(=O)O)c(C(=O)O)c1	-21.8%
CC(CC(O)C(=O)O)CC(C)(C)C (stereo not given)	-5.95%
N#Cc1sc2c(c1OC(=O)c1cccs1)c(=O)n(-c1ccccc1)c(=S)n2-c1ccccc1	3.1%
O=C(O)c1nc2ccccc2nc1C(=O)O	-27.9%
CC1(C)C2CCC3(C2)CS(=O)(=O)N2OC231 (stereo not given)	6.55%
O=C(Cc1ccccc1)SC(=O)Cc1ccccc1	-0.05%
COC(=O)c1cc(NC(=O)Nc2cccc(C(C)=O)c2)cc(C(=O)OC)c1	-9.75%
COC(=O)C(Cc1ccc(O)cc1)NC(=O)C(CC(=O)OCc1ccccc1)NC(=O)OCc1ccccc1 (stereo not given) (Cbz-Asp(OBn)-Tyr-OMe; configuration not given here)	-11.3%
CC(=O)c1cccc(N=NN(C)C)c1	41%
COC(=O)C1Cc2c([nH]c3ccccc23)C=N1 (stereo not given)	65.3%
CC(C)c1cccc(C(C)C)c1NC(=O)N1CCCCC1	4.8%
O=C(O)CC(O)(CC(=O)O)C(=O)O	25%
Nc1c(F)cc(I)cc1F	-3.95%
CC(=O)OCCOCNC(=S)N/N=C(\C)c1ccco1	-19.9%
c1ccc2c(c1)Cc1cc3ccccc3cc1C2	-32.2%
CN(C)c1cccc2c(S(=O)(=O)NCCCNCCN)cccc12	7.6%
O=C(O)c1ccc(NCC(O)COc2ccc([N+](=O)[O-])cc2)cc1 (stereo not given)	-6.7%
CCCCCCCCN1C(=O)CCC1=O	-1.45%
